Results: PubChem BioAssay AID1259374 (The Scripps Research Institute Molecular Screening Center, 2018)
Hit rate of the full screen: of about 650,000 compounds, about 5,900 (0.91%) were called active. Many of the other results were omitted from the sample, so actives are more common in it than they were. Values without a mark were called inactive. Cut-off read from the data, not from the text of the source: active = inhibition above about 50%; inactive = the rest.

molecular target: Microphthalmia-associated transcription factor (Homo sapiens) (UniProt O75030); assay: MITF inhibitors, primary screen, biochemical, AlphaScreen, human (AID 1259374); details: AlphaScreen MITF homodimerization, bead proximity signal; at 2.6 µM; stronger effect = higher value;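 note: 0% = vehicle wells with protein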
Sequence (O75030 whole entry, looked up): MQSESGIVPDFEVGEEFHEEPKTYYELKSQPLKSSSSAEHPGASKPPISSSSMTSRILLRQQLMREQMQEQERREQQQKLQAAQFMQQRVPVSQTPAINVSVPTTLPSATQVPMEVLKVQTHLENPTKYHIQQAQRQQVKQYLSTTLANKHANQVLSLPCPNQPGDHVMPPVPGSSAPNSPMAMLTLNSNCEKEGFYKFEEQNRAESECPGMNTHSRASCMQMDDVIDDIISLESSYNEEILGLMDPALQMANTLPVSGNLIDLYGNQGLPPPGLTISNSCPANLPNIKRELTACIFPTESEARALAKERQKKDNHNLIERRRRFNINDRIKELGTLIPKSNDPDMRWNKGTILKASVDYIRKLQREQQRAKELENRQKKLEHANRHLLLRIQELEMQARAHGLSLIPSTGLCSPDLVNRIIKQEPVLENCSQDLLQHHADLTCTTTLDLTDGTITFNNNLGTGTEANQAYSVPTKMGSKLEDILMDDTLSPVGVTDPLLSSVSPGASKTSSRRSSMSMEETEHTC

Compound | inhibition
Cc1ccc(C)c(OCCN2CCOCC2)c1C | 54.9% (active)
O=C(NCC(c1cccnc1)N1CCOCC1)c1ccc(F)cc1 (configuration not stated) | -7.05%
Cc1n[nH]c(=O)nc1N/N=C/c1cccs1 | 86.2% (active)
CCN(CC)CCNC(=O)c1sc2ncn(Cc3ccccc3F)c(=O)c2c1C | -7.31%
COc1ccc(S(=O)(=O)NCc2ccccc2OC)cc1Br | 9.71%
CCN1C(=O)/C(=C/c2ccc(-c3ccc(Br)cc3)o2)N(CC)C1=S | -10.4%
COc1cc(Nc2nc(Nc3cc(OC)c(OC)c(OC)c3)c3[nH]cnc3n2)cc(OC)c1OC | -7.41%
Cn1c(=O)c2c(nc(N3CCCCC3)n2CCNC2=NCCCCC2)n(C)c1=O | 0.31%
Cc1ccc(C)c(NC(=O)CN(Cc2ccccc2)S(=O)(=O)c2ccc(Br)cc2)c1 | -9.84%
COc1ccc(CN2CCC3(CC2)CC3C(=O)NCc2ccccc2C(F)(F)F)cc1O (configuration not stated) | 0.47%
CC(C)c1ccc(C2/C(=C(/O)c3ccccc3)C(=O)C(=O)N2CCN(C)C)cc1 (configuration not stated) | 57.4% (active)
COc1ccc2[nH]c3c(c2c1)CCOC31CCN(C(=O)CC2(CC(=O)O)CCCC2)CC1 | -10.7%
COC(=O)C1=C(O)/C(=C\c2cccc(O)c2)N=C1C | 58% (active)
CC(=O)N1CCN(Cc2ccc3c(c2)CN(C(=O)c2cccc(N(C)C)c2)CCO3)CC1 | 1.41%
CCCCC(=O)NC(c1ccc(OC)cc1)c1cc([N+](=O)[O-])c2cccnc2c1O (configuration not stated) | 18.8%
O=C(O)c1cccc(-n2[nH]c(-c3ccccc3)cc2=O)c1 | 7.2%
CCOC(=O)c1sc(NC(=O)c2ccc(S(=O)(=O)N3CCc4ccccc43)cc2)nc1-c1ccccc1 | 15.2%
COc1cccc(C(=O)NCCSc2ncc(-c3ccc(C)cc3)[nH]2)c1 | 8.31%
CCN(CC)CCN1CCN(c2ncc(-c3ccccc3)n3ccnc23)CC1 | 8.61%
COC(=O)c1sc(NC(=O)c2ccccc2C)c(C#N)c1C | 58.6% (active)
O=C(c1ccc(C(=O)N2CCN(Cc3ccccc3)CC2)cc1)N1CCN(Cc2ccccc2)CC1 | 6.34%
CC(C)c1cc(Br)ccc1OCCOCCN1CCN(C)CC1 | -24.1%
O=C(CSc1ccc2nc(-c3ccccc3)cn2n1)Nc1cccc2ccccc12 | -15.1%
CC1CN(Cc2ccc3ccccc3c2)CC(C)O1 (configuration not stated) | 1.44%
Cc1ccc(C(C)(C)C)c(OCCN2CCNCC2)c1 | 46.6%

Compound | inhibition
O=C(CSc1ccccc1)Nc1nc(-c2ccccn2)cs1 | 0.84%
Cc1ccccc1CN1CCC(N2CCCCC2)CC1 | 32.6%
COc1cc(CN2CCC(O)CC2)cc(OC)c1OC | 20.4%
COc1cccc(OC)c1C(=O)Nc1ccc(Cl)cn1 | -14.5%
Cc1ccc2c(c1)-c1c(cnn1CC(=O)NCc1ccccn1)CO2 | -4%
Cc1ccc(N(C2C=CS(=O)(=O)C2)S(=O)(=O)c2ccc(Br)cc2)cc1 (configuration not stated) | 19.4%
COc1cc(CNC(C)(C)C)ccc1OCCO | -1.33%
C=CCc1cc(C)ccc1OCC(O)Cn1cnc2ccccc21 (configuration not stated) | 4.8%
COc1cc(CN2CCN(CCO)CC2)c([N+](=O)[O-])cc1OC | 13.5%
CN(C)c1cccc(Nc2nccn3c(-c4cccc(Cl)c4)cnc23)c1 | -23.8%
COc1ccc(NC(=O)C2(N(C)C(=O)Cn3nnnc3N)CCCCC2)cc1 | 5.13%
CC(=O)c1ccc(NC(=O)C(C)NCc2ccc(Cl)cc2)cc1 (configuration not stated) | 3.65%
Clc1ccc(CN2CCOCC2)c(Cl)c1 | 43.8%
O=C(c1cccnc1N1CCC(Cc2ccccc2)CC1)N1CCCCC1 | 11.1%
CN(Cc1ccccc1)C(=O)Cc1c(C(=O)O)n(C)c2ccccc12 | 12.8%
O=C(COc1ccc([N+](=O)[O-])cc1)Nc1ccc(Cl)cc1 | 12.6%
O=C1N[C@H](Cc2ccccc2)C(=O)N2CCN(C(=O)Oc3ccccc3)C[C@H]12 | -5.43%
O=C(N/N=C/c1cc(Br)ccc1O)c1cc(Br)ccc1O | 8.32%
CC(C)N1CCC(N2CCN(Cc3cc(F)ccc3F)CC2CCO)CC1 (configuration not stated) | 5.34%
O=C(Nc1cccc(O)c1)c1ccc2c(c1)C(=O)N(Cc1cccnc1)C2=O | -1.4%
Cc1ccc(/C=C(\C#N)C(N)=O)c(C)c1 | 6.24%
N#Cc1ccc(/C=N/NC(=O)c2cc([N+](=O)[O-])cc([N+](=O)[O-])c2)cc1 | 66.5% (active)
O=S(=O)(c1ccc(Br)c2ccccc12)N1CCN(Cc2ccccc2)CC1 | 7.47%
CC(=O)NC(c1ccccc1)c1ccc2cccnc2c1O (configuration not stated) | 54.5% (active)
CCN(CC)c1ccc(NC(=O)CCc2nnc3ccc(N4CCCCC4)nn23)c(C)c1 | 15.7%

Compound | inhibition
c1cc2c(cc1CN1CCN(C3CCCCC3)CC1)OCO2 | 60.9% (active)
CCOc1cccc(C2C(C(=O)OCCOc3ccccc3)=C(C)NC3=C2C(=O)CCC3)c1 (configuration not stated) | 59.2% (active)
O=C(Nc1cncc(-c2ccncc2)c1)C1COc2ccccc2O1 (configuration not stated) | 17.1%
CCC(C)Oc1cccc(OCCN2CCN(C)CC2)c1 (configuration not stated) | -22.9%
O=C(CC1OC(=O)c2ccccc21)OCC(=O)c1ccc(F)cc1 (configuration not stated) | 18.3%
Cc1cccc(NC(=O)CC[C@H]2CN(Cc3ccccc3)CC[C@H]2N(C)C)c1 | -2.16%
N#CC1=C(N)Oc2n[nH]c(-c3ccccc3)c2C1c1cc(Cl)cc(Cl)c1OC(=O)N1CCOCC1 (configuration not stated) | 1.7%
CC(=O)Nc1ccc(OCC(O)CN2CCN(c3cccc(C(F)(F)F)c3)CC2)cc1 (configuration not stated) | 10.8%
COc1ccc(C2=NNc3cccc4c(OC)ccc2c34)cc1OC | 51.8% (active)
C[C@@H](OCc1ccccc1)[C@@H]1NC(=O)[C@H]2CN(C(=O)Nc3cccc(F)c3)CCN2C1=O | 75.3% (active)
COC(=O)c1sc2nc(C)[nH]c(=O)c2c1C | -2%
COc1ccc(O)c(/C=N/NC(=O)c2ccc(NC(C)=O)cc2)c1 | 17.1%
Cc1ccc(/C=C2\SC(=S)N(C(C)C(=O)O)C2=O)o1 (configuration not stated) | 69.4% (active)
COc1ccc(CN2CCN(S(=O)(=O)c3cc(Br)c(Br)s3)CC2)c(OC)c1OC | 19.2%
Oc1c(C(c2ccccn2)N2CCOCC2)ccc2cccnc12 (configuration not stated) | 75.7% (active)
O=C(CSc1ncnc2ccccc12)Nc1nc2ccccc2s1 | 4.66%
COc1cccc(CNCc2ccc(Br)cc2)c1OC | 12.2%
COc1ccc(-c2csc3nc(C)n(N)c(=O)c23)cc1OC | 14.4%
O=C(COc1ccccc1)NCc1cccnc1 | -5.7%
COc1cc(/C=C2/SC(=S)N(C(CCSC)C(=O)O)C2=O)ccc1O (configuration not stated) | 15.5%
c1ccc(CCc2nnc3n2CCN(Cc2cccnc2)CC3)cc1 | 4.85%
CC(C)CO/N=C1\C[C@@H](O)[C@@H](O)[C@@H]2[C@@H]3C(=O)N([C@@H](C)c4ccccc4)C(=O)[C@@H]3CC[C@@H]12 | 114% (active)
CCOc1ccc(CN2CCN(C(=O)c3cccc(Cl)c3)CC2)cc1 | 58.5% (active)
COc1ccc(C(=O)N2CCN(Cc3cc(OC)c(OC)cc3OC)CC2)cc1 | -7.92%
CC1CCC2C(=O)N(c3ccc(I)cc3)C(=O)C2C1 (configuration not stated) | 51.1% (active)

Compound | inhibition
COc1ccc2c(c1)CC(C(=O)Nc1ccc(-c3cn[nH]c3)cc1OC(C)CN(C)C)CO2 (configuration not stated) | 13.3%
O=C(Nc1sc2c(c1C(=O)Nc1ccccc1)CCCCC2)c1ccncc1 | 17.1%
Cc1c(Cl)cccc1NC(=S)NCC(c1cccnc1)N1CCOCC1 (configuration not stated) | 7.47%
O=C(CSc1nc2ccsc2c(=O)n1-c1ccc(Cl)cc1)N1CCCC1 | -8.93%
CCCS(=O)(=O)N1CCN(Cc2ccc(OC)c(OCc3ccccc3)c2)CC1 | 52.7% (active)
COc1cccc(N2CCN(Cc3cccs3)CC2)c1 | 42.8%
COCCCn1c(SCC(=O)NC2CCCCC2)nnc1-c1ccccc1 | 8.3%
CCOc1ccc(C(NC(=O)c2cc(OC)c(OC)c(OC)c2)c2cc(Cl)c3cccnc3c2O)cc1 (configuration not stated) | 17.1%
Cc1ccc(C)n1C(Cc1ccccc1)C(=O)O (configuration not stated) | 66.9% (active)
COc1ccc(OCCCC(=O)Nc2ccccc2)cc1 | 14.3%
O=C(CNC1CCCC1)Nc1ccc(N2CCCC2)cc1 | 6.86%
Cc1ccc2nc3sc(C(=O)Nc4c[nH]c(=O)[nH]c4=O)c(N)c3cc2c1 | 0.86%
O=C1Nc2c(Cl)cc(Cl)cc2/C1=N\N=C\c1ccc(O)c(O)c1O | 80.2% (active)
Cc1cc(C)cc(N(CC(=O)NC2CCCC2)C(=O)CCC(=O)Nc2cc(C)on2)c1 | 5.39%
CC(C)n1cnc2c(NCc3ccccc3)nc(Nc3ccncn3)nc21 | 10%
CCNc1cc(NCCO)c2noc3c2c1C(=O)c1ccccc1-3 | 27.5%
O=C(O)CN1C(=O)/C(=C\c2ccc(O)c(Br)c2)SC1=S | 17.2%
CCCCCCOC(=O)c1cc(C(=O)OCCCCCC)c(C)nc1C | 55.6% (active)
Cc1cc(OCCCN2CCN(Cc3ccccc3)CC2)ccc1[N+](=O)[O-] | 69.8% (active)
CCOc1ccc(C(=O)Nc2cccc(-c3nc4cc(C)cc(C)c4o3)c2)cc1[N+](=O)[O-] | 8.35%
COc1ccccc1N1C(=O)c2ccc(C(=O)NN3C(=O)c4ccccc4C3=O)cc2C1=O | 11.1%
Cc1ccc(OCCCNCCN)c(Br)c1 | 5.41%
